Compound activity from PubChem BioAssay.
IMPase Li cell: qHTS Assay for Identifying the Cell-Membrane Permeable IMPase Inhibitors: Potentiation with Lithium; CHO-M1 cells, IP1 TR-FRET (IP-One), carbachol + lithium; Potency, µM (series often up to 59.4 µM), usual class: inhibitors; 0.35% of 210,000 active; AID 1457, 2008;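 note: IP1 builds up when IMPase is blocked and the TR-FRET signal falls; nearly all actives have a fitted effect of over 50% in size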
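Lithium-sensitised IP1 accumulation assay; M1-expressing CHO cells treated 30 min at 37C with compound. Competitive antibody detection by time-resolved FRET followed a 10 min room-temperature lysis step.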
PNC inhibitor: High Content Assay for Compounds that inhibit the Assembly of the Perinucleolar Compartment. PC3M PTB-GFP, PNC prevalence imaging, 16 h; active compounds read low. activity change (PNC), negative = inhibition, % at 10 µM. 3.1% of 140,000 active;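 active = readout at or below -70, meaning at least 70% loss of cells showing the perinucleolar compartment, a nuclear body marking cancer cells; inconclusive = readout between -30 and a set limit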
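Compounds are pinned in duplicate onto adhered PC3M cells stably expressing GFP-tagged PTB and incubated 16 h at 37 C. Cells are then fixed, nuclei stained with Hoechst, and PNC-positive cells counted.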
ALDH1A1 block: qHTS Assay for Inhibitors of Aldehyde Dehydrogenase 1 (ALDH1A1). Aldehyde dehydrogenase 1A1 (Homo sapiens), P00352. 7.3% of 220,000 active. Purified ALDH1A1, NADH fluorescence, propionaldehyde substrate. Potency, µM (series often up to 75.3 µM), actives largely listed as inhibitors; active = well fitted inhibition curve with a large enough effect, not every such curve was filed as active; inconclusive = small, poorly fitted or top-dose-only effect, or another doubt; inactive = no such curve, though single readings can be large or run the other way
IMPase inh: qHTS Assay for Identifying the Cell-Membrane Permeable IMPase Inhibitors; Inositol monophosphatase 1 (Rattus norvegicus), P97697; CHO-M1 cells, IP1 accumulation, HTRF TR-FRET ratio; inhibition (IP1 accumulation), % at 46.1 µM; 120,000 tested, under 10 active; AID 901, 2007; active = well fitted curve in the direction sought with a large enough effect in the signal ratio, not every such curve was filed as active; inconclusive = small, poorly fitted or top-dose-only effect, or a change in a side signal; inactive = no such curve, though single readings can be large or run the other way; the % refers to the signal ratio;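 note: cells stimulated with carbachol in lithium chloride buffer; higher means more IMPase inhibition seen as more IP1 and lower FRET ratio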
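In this qHTS, compounds (final up to 46 uM) act on CHO-M1 cells that are then activated through the M1 receptor with carbachol, in pH 7.4 buffer containing 50 mM LiCl, for 30 min. IP1 accumulation is quantified by the IP-One immunoassay.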
HPGD block: qHTS Assay for Inhibitors of HPGD (15-Hydroxyprostaglandin Dehydrogenase); 4.3% of 150,000 active; AID 894, 2007; purified HPGD, NADH fluorescence kinetic, PGE2 substrate; Potency, µM, usual class: inhibitors; 15-hydroxyprostaglandin dehydrogenase [NAD(+)] (Homo sapiens), P15428; active = well fitted inhibition curve with a large enough effect, not every such curve was filed as active; inconclusive = small, poorly fitted or top-dose-only effect, or another doubt; inactive = no such curve, though single readings can be large or run the other way
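NADH formation kinetics: reaction with 30 uM PGE2 and 1 mM NAD+ (final), 20 nM enzyme, Tris-HCl pH 8 with Tween 20, after 15 min compound preincubation at room temperature. Fluorescence change, last versus first of five reads.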
12-hLO inh: qHTS Assay for Inhibitors of 12-hLO (12-human lipoxygenase); Polyunsaturated fatty acid lipoxygenase ALOX12 (Homo sapiens), P18054; purified 12-hLO, xylenol orange hydroperoxide absorbance; Potency, µM (top dose mostly 57.1 µM), usual class: inhibitors; 0.12% of 150,000 active; note: nearly all actives have a fitted effect of over 55% in size
Target sequence (P18054 whole entry, looked up): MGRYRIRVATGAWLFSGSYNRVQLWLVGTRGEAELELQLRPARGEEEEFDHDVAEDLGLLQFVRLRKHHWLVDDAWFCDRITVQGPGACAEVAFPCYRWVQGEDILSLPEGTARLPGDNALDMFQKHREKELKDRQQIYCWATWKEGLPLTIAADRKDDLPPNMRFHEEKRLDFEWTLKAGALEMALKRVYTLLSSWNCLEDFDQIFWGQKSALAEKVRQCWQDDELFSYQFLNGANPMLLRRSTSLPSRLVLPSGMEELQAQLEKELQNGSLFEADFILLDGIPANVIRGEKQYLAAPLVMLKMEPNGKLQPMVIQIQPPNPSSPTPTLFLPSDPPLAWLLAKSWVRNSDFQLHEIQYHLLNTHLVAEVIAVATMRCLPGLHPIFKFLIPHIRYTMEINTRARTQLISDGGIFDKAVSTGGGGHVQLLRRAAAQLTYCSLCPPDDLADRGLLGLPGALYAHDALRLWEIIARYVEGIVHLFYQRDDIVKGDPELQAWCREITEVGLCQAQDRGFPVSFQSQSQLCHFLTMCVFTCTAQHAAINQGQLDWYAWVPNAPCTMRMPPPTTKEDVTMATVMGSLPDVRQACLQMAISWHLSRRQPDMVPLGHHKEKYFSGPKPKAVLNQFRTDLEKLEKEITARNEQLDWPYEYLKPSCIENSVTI
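Purified human 12hLO (150 nM), preincubated 15 min with compound, then 40 uM arachidonic acid for 30 min, room temperature, Hepes pH 7.0 with 0.01% Triton X-100. Hydroperoxide detected by ferrous iron/xylenol orange; 573/405 nm absorbance ratio gives reaction progress.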
Numbers stand for hits; i = inactive; ? = inconclusive; nt = no result shown; ! = not confirmed by another sample; [ ] = dose if it differs, or a comment. Sampled rows, rich in hits. Any-hit rate of the full collection: about 11%. Unless noted, calls come from the whole dose curve; as a rule, active = well fitted curve in the direction sought with a large enough effect; inconclusive = small, poorly fitted or top-dose-only effect, or another doubt; inactive = no such curve, though single readings can be large; an effect the other way counts as inactive or inconclusive.

SMILES	IMPase Li cell	PNC inhibitor	ALDH1A1 block	IMPase inh	HPGD block	12-hLO inh
CC(=O)c1cccc(NC(=S)NC(=O)c2ccc(C)cc2)c1	i	nt	?	nt	nt	nt
Cc1onc(-c2c(F)cccc2Cl)c1C(=O)N[C@H]1C(=O)N2[C@H]1SC(C)(C)[C@H]2C(=O)O	i	nt	i	i	i	i
Cc1cc(N2CCN(c3nnnn3-c3ccccc3)CC2)n2ncnc2n1	i	?	22µM	i	i	i
CCc1ccc(Oc2c(C(F)(F)F)oc3c(CN4CCN(CC)CC4)c(O)ccc3c2=O)cc1	nt	nt	nt	i	nt	nt
Cc1cc(NC(=O)C2CCCC2)nc2c1c(=O)oc1ccccc12	i	i	14.1µM	i	i	i
CCCCn1c(O)c(N=NC(=O)c2ccco2)c2ccccc21	i	i	i	nt	i	i
CC(=O)c1ccc(Nc2c3c(c(C#N)c4nc5ccccc5n24)CCC3)cc1	i	i	i	i	i	i
O=C(Nc1ccc(Nc2ccc3c(c2)C(=O)c2ccccc2C3=O)c2c1C(=O)c1ccccc1C2=O)c1ccccc1	i	nt	i[13.5 µM]	nt	i	i[11.4 µM]
CCCCCOc1ccc(/C=C/C(=O)Nc2sc3c(c2C(=O)OCC)CCC3)cc1OC	nt	nt	nt	i	nt	nt
CCCCC[C@H](O)/C=C/C=C\C/C=C\C=C\[C@@H](O)CCCC(=O)O	i	nt	i	nt	i	i
O=C(/C=C/c1c(Cl)nc2ccccn12)N1CCN(c2ccccc2F)CC1	i	nt	i	nt	nt	nt
O=C(/C=C/C=C/c1ccc2c(c1)OCO2)N1CCCCC1	i	nt	?	nt	16µM	i
Cc1ccc(NC(=O)Nc2cccs2)c(Cl)c1	i	?	i	i	i	?
Cc1ccc(-c2csc(=S)n2CC(=O)OCC(=O)NCc2ccc(F)cc2)cc1	i	i	12.6µM	i	15.8µM	i
O=C(O)/C=C\[C@H](O)c1ccc(Cl)cc1	nt	nt	nt	i	nt	i
Cc1ccc(Cn2nnc3c(=O)n(Cc4cc(C)ccc4C)cnc32)cc1	i	i	i	i	4µM	i
COc1cc(/C=N/NC(=O)c2ccccc2)ccc1O	i	nt	i	nt	nt	nt
c1ccc(CNc2ccnc(-c3ccoc3)n2)cc1	i	nt	i	nt	i	i
COc1ccc(N(C(=O)c2ccc(OC)c(OC)c2)S(=O)(=O)c2ccc(Cl)cc2)cc1	nt	nt	nt	i	nt	nt
CC1=C(C)C[C@@]23CCCN2C(=O)CCC[C@H]3C1	i	nt	?	nt	i	i[0.00818 µM]
Cc1onc(-c2c(Cl)cccc2Cl)c1C(=O)Nn1cnnc1	i	-107.2	i	i	i	i
CCOc1ccc(N(CC(=O)Nc2ccccc2C)S(=O)(=O)c2c(C)noc2C)cc1	i	-88	?	i	i	i
Cc1nnc(SCc2ccccc2)[nH]c1=O	i	nt	7.1µM	nt	nt	nt
Cc1ccc(/C=C2/NC(=O)N(Cc3ccccc3F)C2=O)o1	i	i	16µM	i	i	i
CC(=O)C1=C(C)NC(=O)NC1c1ccccc1 (stereo not given)	i	i	i	i	i	i
SMILES	IMPase Li cell	PNC inhibitor	ALDH1A1 block	IMPase inh	HPGD block	12-hLO inh
O=c1cc(-c2ccc(O)cc2)oc2c([C@H]3O[C@@H](CO)[C@@H](O)[C@@H](O)[C@@H]3O)c(O)cc(O)c12	i	nt	i	i	i	i
O=C(OCCN1CCOCC1)c1ccc(OCCN2CCOCC2)cc1	i	-85	i	i	i	i
Cn1cccc1C(=O)N1CCC[C@@]2(CCN(Cc3cc(C(F)(F)F)cc(C(F)(F)F)c3)C2)C1	i	nt	i	nt	i	i
CN1c2ccsc2/C(=N/NC(=O)c2c(F)cccc2F)CS1(=O)=O	i	i	?	i	?	i
CCN(CC)S(=O)(=O)c1ccc(N=Nc2c(C)[nH]n(C(N)=S)c2=O)cc1	i	i	7.94µM	i	35.5µM	i
COc1cc(C2N(c3ccccn3)C(=O)C3CCCN32)cc(OC)c1OC (stereo not given)	nt	?	22.4µM	i	nt	i
CC1CCN(C(=S)c2ccc(O)cc2)CC1	i	i	?	i	32µM	i
COC(=O)c1ccc(NN=Nc2ccc(C)cc2)cc1	i	i	?	nt	?	i
COc1cc(C(=O)N2CCN(Cc3ccccc3C(F)(F)F)CC2)cc(OC)c1OC	i	?	?	i	i	i
CCNc1ccc2noc3c2c1C(=O)c1ccccc1-3	i	-100	i	i	i	i
COc1cccc2cc(C(=O)NCc3ccco3)c(=O)oc12	11µM	i	?	nt	i	i
COc1ccccc1C1N(c2cc(Cl)ccc2OC)C(=O)C2CCCN21 (stereo not given)	i	-105.7	i	i	i	i
O=C(Nc1nnc(C2CC2)s1)c1cc2c(s1)CCCCCC2	10µM	?	?	i	?	i
O=C(CSc1ccc(-c2ccncc2)nn1)c1ccc(Cl)cc1	i	nt	i	nt	nt	nt
COc1cccc(Nc2ncc3nc(-c4ccc(F)cc4)c(=O)n(CCC#N)c3n2)c1	i	nt	i	nt	i	i
COc1ccc(C2CC(=O)C3=C(C2)Nc2ccccc2NC3c2coc3ccccc3c2=O)cc1OC (stereo not given)	i	?	10µM	nt	i	i
CC1CCC(C(=O)O)NC1c1ccc(C#CCN(C)C)cc1 (stereo not given)	nt	nt	i[13.5 µM]	nt	nt	nt
COc1ccc(C(=O)Nc2ccc(N3CCN(c4ccc(OC)cc4)CC3)c(C#N)c2)cc1	1.78µM	?	?	?	?	i
CCOc1ccccc1OCc1nn2c(COc3ccccc3)nnc2s1	i	i	7.9µM	i	11µM	i
Oc1c(I)cc(Cl)c2cccnc12	i	?	25µM!	i	i	?
S=C(NCCc1ccncc1)Nc1cccc2ccccc12	i	nt	i	nt	nt	nt
Cn1c(=O)c2c(nc(SCCCC#N)n2Cc2ccccc2F)n(C)c1=O	i	i	2.8µM	i	i	i
CC1CCC(NC(=O)N(CCCl)N=O)CC1 (stereo not given)	i	nt	12.6µM	nt	i	i
COc1ccc(C2C(C(=O)c3cccs3)=C(O)C(=O)N2c2nnc(C)s2)cc1OC (stereo not given)	i	i	i	i	i	i
COc1ccc(S(=O)(=O)Nc2cc3c4c(oc3c3ccccc23)CCCC4=O)cc1	i	i	7.9µM	i	i	i
